# Hits are enriched below; roughly 1.8% of the tested compounds scored in any of these assays.
# GLP-1R inv ag = acts as inverse agonist at human GLP-1 receptor | P43220 | HEK293 GLP-1R CRE-luciferase, luminescence, 24 h; GLP-1R form is constitutively active | Potency, µM (top dose mostly 38.3 µM), for inactives: at the highest dose activity change, negative = inhibition, usual class: inhibitors | 410,000 compounds, 1.6% hits | AID 624417; note: potency is the fitted concentration of half-maximal effect; % is set by controls: 0 for no effect and ±100 for the full control effect; nearly all actives have a fitted effect of over 55% in size
# Target sequence (P43220 whole entry, looked up): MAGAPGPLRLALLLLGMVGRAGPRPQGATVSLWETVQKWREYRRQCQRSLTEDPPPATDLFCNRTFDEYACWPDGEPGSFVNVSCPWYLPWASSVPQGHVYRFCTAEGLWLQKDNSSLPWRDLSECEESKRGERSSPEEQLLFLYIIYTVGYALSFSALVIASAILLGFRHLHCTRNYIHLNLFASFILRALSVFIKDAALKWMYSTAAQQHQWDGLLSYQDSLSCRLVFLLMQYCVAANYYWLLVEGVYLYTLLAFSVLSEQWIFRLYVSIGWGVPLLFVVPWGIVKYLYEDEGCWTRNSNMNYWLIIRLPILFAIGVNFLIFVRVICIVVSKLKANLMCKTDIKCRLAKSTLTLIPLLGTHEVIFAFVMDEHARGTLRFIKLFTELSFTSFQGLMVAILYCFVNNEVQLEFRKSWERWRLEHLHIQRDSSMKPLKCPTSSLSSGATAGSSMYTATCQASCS
#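 Constitutively active GLP-1R drives a cAMP-responsive luciferase in stably transfected HEK293 cells; test compounds are added after overnight (12 h) attachment and left 24 hr, and signal loss in luminescence marks inhibition.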
# TRPML1 agonist = human mucolipin-1 channel agonism; TRPML1-expressing cells, Ca2+ dye fluorescence, FDSS; activation, % (test concentration not listed); 410,000 compounds, 0.12% hits; in the data active = activation above about 50%; inconclusive = mostly about 30% to 49%; note: 0% is about no effect
#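 Cells: TRPML1-DL, 1X Tet inducer, ~16 h at 37 degrees C/5% CO2. Dye: ABD Ca8 no-wash + quencher, 45-90 min RT. Read: 10 s baseline, compound add, 110 s agonist phase; 54-4 EC80 (4uM final), 110 s antagonist phase.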
# TRPML1 inh = human mucolipin-1 channel inhibition; Q9GZU1; TRPML1-inducible cells, Ca2+ dye fluorescence, FDSS; hits give low values; inhibition of EC80 agonist-evoked calcium signal; activity change, negative = inhibition, % (concentration not given with the values); 390,000 compounds, 0.02% hits; in the data active = activity change below about -50%; inconclusive = between about -30% and that limit;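 note: stimulus is agonist 54-4 at its EC80 concentration; % is set by controls: 0 for no effect and ±100 for the full control effect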
#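 Calcium fluorescence in TRPML1-DL cells induced overnight with Tet: a 110 s read after compound pin addition, then a 110 s antagonist read after challenge with 54-4 at 4 uM final (EC80).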
# HEK293 tox = cytotoxic in the GLP-1 receptor inverse agonist counter-screen | Potency, µM (doses to about 38.3 µM), for the others: at the highest dose activity change, negative = inhibition, usual class: inhibitors | HEK293 cAMP-luciferase reporter cells, luminescence, 24 h | AID 624418 | 410,000 compounds, 0.13% hits;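 note: loss of luciferase light is scored as toxicity; potency is the fitted concentration of half-maximal effect; % is set by controls: 0 for no effect and ±100 for the full control effect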
#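 Compound-treated cells are incubated 24 hr at 37 deg C under 5% CO2 after a 12 hour attachment period, then luciferase detection reagent is added and luminescence is measured following 12 min at room temperature; lowered signal indicates toxicity.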
# GLP-1R agonist = activates the human GLP-1 receptor. Potency, µM (doses to about 45.6 µM), without a hit: at the highest dose activation, hits mostly activators. HEK293 GLP-1R CRE-luciferase, luminescence, 4-6 h; cells express a hypersensitive GLP-1R form. 380,000 compounds, 0.007% hits; note: potency is the fitted concentration of half-maximal effect; % of control where 0% means no effect
# * marks the source's active call; other numbers are inactive results; ? = inconclusive; . = not tested or not shown. Unless noted, calls come from the whole dose curve; as a rule, active = well fitted curve in the direction sought with a large enough effect; inconclusive = small, poorly fitted or top-dose-only effect, or another doubt; inactive = no such curve, though single readings can be large; an effect the other way counts as inactive or inconclusive.
SMILES,GLP-1R inv ag,TRPML1 agonist,TRPML1 inh,HEK293 tox,GLP-1R agonist
O=C(CCN1C(=O)C2C3C=CC(C4CC34)C2C1=O)Oc1ccccc1 (configuration not stated),-6%,0,16,5%,-8%
CSc1ccc(/C=C/C(=O)c2ccc(NC(=O)C(C)C)cc2)cc1,10µM*,1,-6,?,-12%
O=C(C1COc2ccccc2O1)N1CCN(c2nc3ccc(F)cc3s2)CC1 (configuration not stated),?,0,-7,0%,.
CCOC(=O)c1ccc(N2C(=O)c3[nH]nc(-c4ccc(C)cc4)c3C2c2ccc(O)c(OCC)c2)cc1 (configuration not stated),?,0,1,-11%,-5%
COCCNC(=S)N(CCc1c(C)[nH]c2ccc(Cl)cc12)Cc1cccs1,2.5µM*,1,20,?,9%
CCc1ccc(CNC(=O)c2cnc3sc(N(CC)CC)nn3c2=O)cc1,-4%,0,-2,0%,.
Cc1cc(O)c(CN2CCN(c3ccc(F)cc3)CC2)c2oc(=O)cc(C)c12,2%,1,20,4%,.
C/C(Cl)=C\Cn1c(O)c(N=NC(N)=S)c2cc(Br)ccc21,8.9µM*,6,-12,-26%,22%
COc1ccccc1CCNC(=O)c1ccc(-c2nc(CSc3ccc(C)cc3)c(C)o2)cc1,10µM*,3,30,11%,.
CCn1nnc(NC(=S)NC(=O)c2ccc(-c3cccc(Cl)c3)o2)n1,-22%,2,2,5µM*,-1%
COc1cccc(NC(=S)N2CCN(C(c3ccccc3)c3ccccc3)CC2)c1,10µM*,2,-14,2%,-21%
Cc1ccc(Cn2nnnc2CN2CCC(c3nc4ccc(Cl)cc4[nH]3)CC2)cc1,11µM*,1,13,15%,-13%
CC1(C(=O)Nc2ccccc2Cc2ccccc2)CCN1Cc1ccccc1Cl (configuration not stated),?,1,.,2%,-6%
C[C@@H]1CN([C@H](C)CO)C(=O)Cc2cc(NC(=O)CCC(F)(F)F)ccc2O[C@@H]1CN(C)C(=O)Nc1ccccc1,10%,0,-13,-2%,0%
COc1ccc(C)cc1NC(=O)c1ccccc1NS(=O)(=O)c1ccc(Cl)s1,4µM*,-1,2,-23%,-3%
CC(C)(C)OC(=O)N(CCc1ccccc1)Cc1cccc(OCc2cccc(NC(=O)/C=C/c3ccccc3)c2)c1,?,0,2,2%,6%
COc1ccc(N2CCN(c3ncnc4scc(-c5ccc(C)cc5)c34)CC2)cc1,2µM*,3,67,3%,10%
CCOc1ccc(C(C)NC(=S)NC2CCCCC2)cc1 (configuration not stated),?,2,-7,11µM*,-5%
Cc1cccc(/C=C/c2cccs2)n1,.,0,.,.,.
CC(C)CCN(C(=O)c1csnn1)C(C(=O)NC1CCCCC1)c1ccc(F)cc1 (configuration not stated),10µM*,0,-1,-4%,38%
CCc1nnc(SCc2nc(-c3ccccc3)oc2C)c2cc3sccc3n12,-5%,2,-25,14%,.
CCCCCCCCCCCCCCCC[n+]1ccc(CC(O)c2c(C)[nH]c3ccccc23)c2ccccc21 (configuration not stated),.,1,.,.,.
CCOC(=O)c1c(C)oc2nc(C)nc(N3CCN(c4cccc(C(F)(F)F)c4)CC3)c12,-16%,-1,-3,-10%,.
Cc1ccc(C)c(N2CCN(S(=O)(=O)c3cccc4cccnc34)CC2)c1,10µM*,1,7,4%,15%
Cc1ccccc1CN1CCc2c(OCC(=O)N3CCCc4ccccc43)cccc2C1=O,10µM*,1,8,-16%,-3%
SMILES,GLP-1R inv ag,TRPML1 agonist,TRPML1 inh,HEK293 tox,GLP-1R agonist
COc1ccc(OC)c(C2=Nn3c(nnc3C3CCCCC3)SC2)c1,59%,3,0,12%,6%
CC(=O)N1CCN(Cc2nc(C(c3ccccc3)c3ccccc3)no2)CC1,3%,1,-2,2%,12%
Cc1ccc(/C=C/c2onc(C)c2S(=O)(=O)N2CCC(C(=O)N3CCCCC3)CC2)cc1,?,1,7,-6%,-1%
NC(=NCc1ccccc1)c1cccc([N+](=O)[O-])c1,6%,1,10,6%,-4%
Cc1ccccc1S(=O)(=O)Cc1ccc(C(=O)N2CCN(c3cccc(Cl)c3)CC2)o1,?,3,13,?,.
O=P(O)(O)OC(Cn1cncn1)(Cn1cncn1)c1ccc(F)cc1F,.,.,.,.,-2%
O=C(CCn1cnc2onc(-c3ccc(F)cc3)c2c1=O)Nc1cccc(C(F)(F)F)c1,?,1,-21,-18%,.
O=C(c1ccc(OC2CCN(C/C=C/c3ccc(F)cc3)CC2)cc1)N1CCCC1,3.2µM*,1,17,-22%,4%
Cc1cc(C)n(CC(O)Cn2c3ccc(Br)cc3c3cc(Br)ccc32)c(=O)n1 (configuration not stated),11µM*,1,-7,5%,-4%
CCc1nn(CC(=O)N(CC)Cc2ccccc2)c(=O)c2cc3occc3n12,1%,-1,13,-5%,.
CCOc1ccc(NS(=O)(=O)c2c(C)nc3sc(C)c(C)n3c2=O)cc1,-20%,0,-1,-5%,.
COc1cccc(C(=O)Nc2nc(-c3nnn(-c4ccccc4C(F)(F)F)c3C)ns2)c1,5.6µM*,1,22,0%,.
Cc1ccc(-c2cc3c(N4CCN(c5cc(C)ccc5C)CC4)nccn3n2)cc1,-7%,-1,1,-13%,0%
COC(=O)C1=C(N)Oc2cc(C)n(CC3CCCO3)c(=O)c2C1c1ccccc1OC (configuration not stated),7%,-1,2,-7%,-7%
Cc1ccc(SCC(c2ccccc2)N2CCN(C)CCC2=O)cc1 (configuration not stated),.,1,-1,.,.
CN(c1cccc(NC(=O)CN(c2ccc(C34CC5CC(CC(C5)C3)C4)cc2)S(C)(=O)=O)c1)S(C)(=O)=O,3.2µM*,1,9,10µM*,5%
CC(C)(C)OC(=O)N(Cc1ccccc1)Cc1ccccc1OCc1cccc(NC(=O)C2CCC2)c1,?,3,-11,7%,13%
N/C(=N\OC(=O)c1ccccc1)c1ccccn1,?,-1,18,-13%,-8%
CCOc1ccc(NC(=O)CN(C)S(=O)(=O)c2ccc3[nH]c4c(c3c2)CCCC4)cc1,11µM*,3,-9,-1%,.
CSc1cccc(NC(=O)CN2C(=O)COc3ccc(S(=O)(=O)N4CCC(C)CC4)cc32)c1,?,2,-3,-10%,.
O=C(C1CCCN(S(=O)(=O)c2ccc(Cl)cc2)C1)N(Cc1cccs1)C1CC1 (configuration not stated),10µM*,1,68,-12%,2%
COc1ccc(F)c(CN2CCC(CO)(Cc3cccc(C(F)(F)F)c3)CC2)c1,?,0,11,-3%,11%
Clc1ccc2[nH]c3c(c2c1)CNCC3,10µM*,1,-15,-2%,-1%
Cc1ccc(NC(=O)C2CCCN(S(=O)(=O)c3cccc4cccnc34)C2)cc1Cl (configuration not stated),10µM*,2,0,-12%,.

# High-throughput results deposited in PubChem BioAssay by National Center for Advancing Translational Sciences (NCATS).
